From PubChem BioAssay AID602474 (National Center for Advancing Translational Sciences (NCATS), 2012)
Records with an inconclusive call do not appear. Activity calls are given as the source filed them. Calls come from the whole dose curve; as a rule, active = well fitted inhibition curve with a large enough effect; inconclusive = small, poorly fitted or top-dose-only effect; inactive = no such curve, though single readings can be large or run the other way.

biological target: Luciferin 4-monooxygenase (Photinus pyralis) (UniProt P08659); test: FLuc inhibitory activity for the follow-up compounds in a biochemical assay with a commercial detection reagent - BriteliteTM Plus (PerkinElmer); conditions: purified FLuc, Britelite Plus luminescence; series mostly up to 38.3 µM
Sequence (P08659 whole entry, looked up): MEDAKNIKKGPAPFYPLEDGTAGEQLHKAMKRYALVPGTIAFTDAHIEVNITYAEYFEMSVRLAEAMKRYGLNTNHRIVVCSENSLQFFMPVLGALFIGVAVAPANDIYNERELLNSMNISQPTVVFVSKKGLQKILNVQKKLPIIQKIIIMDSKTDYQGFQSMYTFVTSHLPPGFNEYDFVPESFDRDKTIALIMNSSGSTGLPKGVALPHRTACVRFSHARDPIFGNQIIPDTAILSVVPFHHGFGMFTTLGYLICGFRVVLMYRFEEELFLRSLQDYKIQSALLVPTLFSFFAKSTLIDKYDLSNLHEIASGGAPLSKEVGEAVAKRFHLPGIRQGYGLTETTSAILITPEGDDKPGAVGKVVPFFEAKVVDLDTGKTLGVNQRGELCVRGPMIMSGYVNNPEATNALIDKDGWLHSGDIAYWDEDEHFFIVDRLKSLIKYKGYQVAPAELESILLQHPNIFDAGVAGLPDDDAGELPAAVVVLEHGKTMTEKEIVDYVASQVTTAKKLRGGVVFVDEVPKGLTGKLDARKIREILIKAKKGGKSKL
Text: NCGC Assay Overview: Firefly (Photinus pyralis) luciferase is one of the most commonly used transcriptional reporters. It is considered one of the more dynamically responsive reporters - that is, responsive to changes in reporter transcription - as it requires no post-translational modifications and is enzymatically active directly after protein synthesis (Wood, 1998). With no endogenous expression in mammalian cells and without the requirement of external excitation, it offers very little background signal, thus generally providing excellent signal to background for most assays. Previous profiling work to determine the prevalence of compounds that affect FLuc enzymatic activity (PubChem AID 411) identified that ~3% of the MLSMR library (then at ~72K) inhibited FLuc (Auld et al., 2008). […] Of the compounds identified in this profile that inhibited FLuc, 151 compounds were selected for further analysis, in an effort to better understand their mode of inhibiting FLuc. The assay described here was to determine the activity of the compounds in a FLuc assay that used a commercial formulation of detection reagent (BriteliteTM Plus; PerkinElmer).
NCGC Assay Protocol Summary: Reagents: Britelite Plus detection reagent; 50mM Tris acetate, pH 7.5; 10nM P. pyralis luciferase (Sigma #L9506) Control compounds used were two known firefly luciferase inhibitors (3-(5-(3-chlorophenyl)-1,2,4-oxadiazol-3-yl)benzoic acid and 5-(2-fluorophenyl)-3-phenyl-1,2,4-oxadiazole), and DMSO. Assay Summary: Three microliters of buffer containing firefly luciferase (final concentrations: 50mM Tris acetate, 10nM P. pyralis luciferase) are dispensed into each well of a Greiner white, solid-bottom 1536-well format plate using a flying reagent dispenser (FRD). These assay plates were then treated with 23nL of compound or DMSO using a Kalypsys pin tool, which allows for delivery of a 12-point intraplate titration of each compound to the assay plate (quantitative HTS), with final compound concentrations ranging from approximately ~38uM to 0.2nM. Three microliters of 2X Britelite Plus detection reagent was then delivered by FRD to each well. Luciferase activity was then measured using a ViewLux CCD imager (PerkinElmer), with an average exposure time of 2-30 seconds (2X binning, medium/high gain).

Potency, active:
CCOc1ccc2nc(NC(=O)c3ccccc3)sc2c1 2520 nM
Cc1ccc2nc(-c3ccc(N)cc3)sc2c1 895 nM
Nc1ccccc1C(=O)Nc1cccc(C(=O)O)c1 12600 nM
COc1ccc(C(=O)Nc2ccccc2C(=O)N/N=C/c2ccc(O)c(OC)c2)cc1 2 nM
Nc1ccc(C(=O)Nc2ccccc2C(=O)O)cc1 11300 nM
COc1ccc2nc(NC(=O)c3ccc4ncsc4c3)sc2c1 25200 nM
CC(C)C(=O)Nc1cccc(C(=O)Nc2ccccc2C(=O)O)c1 17900 nM
COc1ccc2nc(NC(=O)c3ccco3)sc2c1 1590 nM
O=C(Nc1c(Cl)cc(Cl)cc1-c1nc2ccccc2s1)c1ccc(Br)o1 17900 nM
CN=c1scc(-c2ccccc2F)n1/N=C/c1ccc[nH]1 79.8 nM
CCCC(=O)Nc1nc2ccc(OCC)cc2s1 79.8 nM
CC(C)(C)C(=O)Nc1ccc(-c2nc3ccccc3s2)cc1 17.9 nM
Cn1c(N/N=C/c2cc3ccccc3nc2Cl)nc2ccccc21 12600 nM
O=C(O)c1cccc(NC(=O)c2cccc(NC(=O)C3CCCO3)c2)c1 (stereo not given) 11300 nM
Cc1ccc(C(=O)O/N=C(\N)c2ccccn2)c(Cl)c1 25.2 nM
Cc1ccc(C(=O)Nc2cccc(C(=O)O)c2)cc1 2000 nM
Cc1ccc2nc(-c3ccc(NC(=O)CN4CCN(C(=O)c5ccco5)CC4)cc3)sc2c1 798 nM
CCOc1ccc2nc(NC(=O)c3ccoc3C)sc2c1 2000 nM

Potency, inactive:
Cc1ccc(NS(=O)(=O)c2ccc(Cl)c(C(=O)Nc3cccc(C(=O)O)c3)c2)cc1
O=C(Nc1ccccc1C(=O)Nc1ccccc1C(=O)O)c1ccccc1
O=C(Cc1ccc(Cl)cc1)Nc1cccc(C(=O)Nc2ccccc2C(=O)O)c1
O=C(Nc1ccccc1C(=O)O)c1cc(S(=O)(=O)NCc2ccccc2)ccc1Cl
CCOc1ccc2nc(NC(=O)Cc3cccs3)sc2c1
O=C(O)c1ccccc1NC(=O)c1ccccc1Nc1ccccc1
O=C(O)c1cccc(NC(=O)c2cccc(S(=O)(=O)N3CCc4ccccc43)c2)c1
COc1ccc(NS(=O)(=O)c2cccc(C(=O)Nc3ccccc3C(=O)O)c2)cc1
O=C(Nc1ccccc1-c1nc2ccccc2s1)c1ccc(Br)o1
O=C(O)c1ccc(NC(=O)c2cccc(C(=O)Nc3ccc(C(=O)O)cc3)c2)cc1
COc1ccc2nc(NC(=O)C3CCN(S(=O)(=O)c4cccs4)CC3)sc2c1
O=C(Nc1ccccc1C(=O)O)c1cccc(C(=O)Nc2ccccc2C(=O)O)c1
O=C(O)c1cccc(NC(=O)c2cccc(S(=O)(=O)Nc3cccc(F)c3)c2)c1
CCOC(=O)N1CCN(CC(=O)Nc2nc3ccc(OC)cc3s2)CC1
Cc1ccc(S(=O)(=O)N2CCOCC2)cc1C(=O)Nc1ccccc1C(=O)O
O=C(O)c1cccc(NC(=O)c2ccc(S(=O)(=O)c3ccccc3)cc2)c1
O=C(Nc1ccccc1C(=O)O)c1cccc(S(=O)(=O)Nc2ccc(Br)cc2)c1
